Assay results reported in PubChem BioAssay (NCI).
This is part of a sample that, as a whole, favours compounds with a hit. Of some 79,000 tested, about 15% had one in any assay. Values without a mark were called inactive. Activity calls are given as the source filed them. Cut-off read from the data, not from the text of the source: active = growth inhibition above about 70%; inactive = the rest.

Experiments:
[1] = NCI Yeast Anticancer Drug Screen. Data for the rad50 strain (AID 155);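 note: 0% = growth of vehicle-only cultures of the same strain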; conditions: S. cerevisiae rad50 strain growth inhibition, hits give high values
Procedure, shortened: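 DNA repair mutant yeast, compound exposure, growth read-out; inhibition is taken relative to vehicle.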

[2] = NCI Yeast Anticancer Drug Screen. Data for the mec2-1 strain (AID 157); conditions: S. cerevisiae mec2-1 strain, hits give high values
Procedure, shortened: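 Each compound was tested on mec2-1 yeast, a strain altered in DNA damage repair or cell cycle control. Growth inhibition is reported relative to vehicle.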

[3] = NCI Yeast Anticancer Drug Screen. Data for the sgs1 mgt1 strain (AID 161);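 note: 0% = growth of cultures given vehicle only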; conditions: S. cerevisiae sgs1 mgt1 strain, hits give high values
Procedure, shortened: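 Read-out: growth inhibition vs vehicle controls. Cells: mutant yeast strain deficient in DNA damage repair.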

[4] = NCI Yeast Anticancer Drug Screen. Data for the cln2 rad14 strain (AID 165);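 note: 0% = growth equal to vehicle treated cultures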; conditions: S. cerevisiae cln2 rad14 strain, hits give high values
Procedure, shortened: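 Test compounds were added to cln2 rad14 yeast cultures; inhibition of growth was then determined by comparison with vehicle treatment.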

[5] = NCI Yeast Anticancer Drug Screen. Data for the bub3 strain (AID 167); conditions: S. cerevisiae bub3 mutant strain, hits give high values
Procedure, shortened: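 In this screen, a yeast mutant lacking normal mitotic checkpoint function is challenged with compound. Relative growth versus vehicle gives the inhibition value.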

[6] = NCI Yeast Anticancer Drug Screen. Data for the mlh1 rad18 strain (AID 175); conditions: S. cerevisiae mlh1 rad18 strain growth inhibition, hits give high values
Procedure, shortened: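 Inhibition values reflect reduced growth of mutant yeast versus vehicle-treated controls following compound exposure; the mutations affect DNA damage repair.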

[7] = at 5.0 µM (retest, dose inferred, filed as 0.5)
[8] = at 50.0 µM (retest, dose inferred, filed as 5.0)

Row | SMILES | growth inhibition [1, 7] | growth inhibition [1, 8] | growth inhibition ([1]; at 50.0 µM) | growth inhibition [2, 7] | growth inhibition [2, 8] | growth inhibition ([2]; at 50.0 µM) | growth inhibition [3, 7] | growth inhibition [3, 8] | growth inhibition ([3]; at 50.0 µM) | growth inhibition [4, 7] | growth inhibition [4, 8] | growth inhibition ([4]; at 50.0 µM) | growth inhibition [5, 7] | growth inhibition [5, 8] | growth inhibition ([5]; at 50.0 µM) | growth inhibition [6, 7] | growth inhibition [6, 8] | growth inhibition ([6]; at 50.0 µM)
1 | O=C1CCCC2c3ccccc3NC12 (stereo not given) | -147% | -137% | 1.85% | -50% | -57% | 34.6% | -64% | -64% | -2% | -51% | -56% | 78.7% (active) | -68% | -75% | -17.9% | -139% | -111% | 9.5%
2 | O=C(c1ccc(Br)cc1)C1OC12C(=O)Nc1ccccc12 (stereo not given) | 46% | 99% (active) | 99.7% (active) | 99% (active) | 99% (active) | 99.7% (active) | 84% (active) | 100% (active) | 99.7% (active) | 49% | 99% (active) | 99.1% (active) | 99% (active) | 99% (active) | 99.6% (active) | 99% (active) | 99% (active) | 99.5% (active)
3 | Cn1c(=S)c2[nH]c(SCCN3CCCC3)nc2n(C)c1=O | 83% (active) | 99% (active) | 90.8% (active) | 70% (active) | 99% (active) | 61.2% | 53% | 94% (active) | 67.5% | 28% | 79% (active) | 1.75% | 61% | 99% (active) | 68% | 37% | 95% (active) | 97.2% (active)
4 | O=C1c2ccccc2C2N1CCCN2C(=O)c1sc2ccccc2c1Cl (stereo not given) | 49% | 98% (active) | 90% (active) | 30% | 99% (active) | 92% (active) | 29% | 99% (active) | 92.8% (active) | 28% | 96% (active) | 90.3% (active) | 35% | 98% (active) | 92% (active) | 44% | 98% (active) | 90.5% (active)
5 | CC(C)=CCC(CC=C(C)C)c1ccncc1 (tested in a mixture with another compound) | 16% | 99% (active) | 99.2% (active) | 15% | 99% (active) | 99.5% (active) | -92% | 100% (active) | 99.5% (active) | 5% | 98% (active) | 99.4% (active) | 21% | 99% (active) | 98.8% (active) | 49% | 99% (active) | 99.5% (active)
6 | O=C1O/C(=C(/Cl)c2c3ccccc3cc3ccccc23)c2ccccc21 | -22% | 95% (active) | 81.1% (active) | -13% | 92% (active) | 80.2% (active) | -15% | 96% (active) | 82.3% (active) | -4% | 94% (active) | 68.7% | -25% | 95% (active) | 84.5% (active) | 27% | 95% (active) | 82.2% (active)
7 | COc1cc2c(c(OC)c1OC)-c1ccc(O)c(=O)cc1C(N=Cc1ccccc1)CC2 (stereo not given) | -5% | -5% | -17.9% | -6% | -7% | -4.45% | -8% | -3% | -5.3% | -7% | 4% | 31.9% | -2% | -2% | 0.2% | -2% | 0% | 18.8%
8 | CCN(CC)CCNc1ccc(C)c2sc3c(OC)cccc3c(=O)c12 | 1% | 22% | 74.6% (active) | -1% | 4% | 9.75% | -3% | 22% | 25.6% | -2% | 8% | -2.4% | -1% | 11% | 23.4% | -5% | 36% | 11.8%
9 | COc1ccc(C(c2ccc(OC)c(OC)c2)C(Cl)(Cl)Cl)cc1OC | 3% | 94% (active) | 89.5% (active) | 8% | 96% (active) | 93.4% (active) | 6% | 95% (active) | 94% (active) | 8% | 94% (active) | 86% (active) | 3% | 97% (active) | 88.5% (active) | 6% | 94% (active) | 92.4% (active)
10 | ClCc1nc2ccccc2c2ccccc12 | 15% | 50% | 73.8% (active) | 22% | 26% | 20.8% | 7% | 21% | 55.9% | 10% | 13% | -28.2% | 20% | 67% | 61.1% | 12% | 43% | 83.5% (active)
11 | [N-]=[N+]=NCC(O)c1ccc2c(c1)[nH]c1ccccc12 (stereo not given) | -11% | 30% | 47.9% | -7% | 30% | 29.6% | -5% | 41% | 27.6% | -8% | 23% | 81.8% (active) | -4% | 36% | 64% | 24% | 68% | 75.4% (active)
12 | c1cc2cc(Cc3ccc4[nH]ccc4c3)ccc2[nH]1 | 21% | 26% | 12.2% | 21% | 36% | 11.4% | 25% | 19% | 13% | 16% | 10% | -1.1% | 12% | 16% | 43.2% | 32% | 41% | 92.2% (active)
13 | CCOC(=O)c1nnc2cc(-c3ccccc3)nn2c1-c1ccccc1 | 65% | 85% (active) | 51.1% | 35% | 66% | 21.8% | 48% | 80% (active) | 75.2% (active) | 25% | 38% | 41.4% | 45% | 70% (active) | 65.9% | 61% | 90% (active) | 38.6%
14 | C[N+](C)(CCCCCCOc1c(Br)cc(Br)cc1Br)Cc1ccc(Br)o1 | 71% (active) | 99% (active) | 99.5% (active) | 38% | 100% (active) | 99.8% (active) | 84% (active) | 100% (active) | 99.8% (active) | 40% | 99% (active) | 99.2% (active) | 61% | 99% (active) | 99.8% (active) | 83% (active) | 99% (active) | 99.7% (active)
15 | Cc1ccc(SSCCCCS(=O)O)cc1 | -2% | 33% | 65.7% | 4% | 85% (active) | 62.2% | 5% | 91% (active) | 82.8% (active) | -5% | 64% | 84.9% (active) | 13% | 88% (active) | 80.3% (active) | 1% | 80% (active) | 91.8% (active)
16 | CCOC(=O)C(=Cc1ccccc1Br)C(=O)OCC | 16% | 92% (active) | 78.5% (active) | 33% | 94% (active) | 92.5% (active) | 20% | -18% | 96.5% (active) | 17% | 93% (active) | 67.8% | 26% | 96% (active) | 95.7% (active) | 14% | 97% (active) | 96.2% (active)
17 | Oc1ccc(C/C=C/c2ccccc2)cc1O | 3% | 98% (active) | 56.8% | 4% | 99% (active) | 99.1% (active) | 13% | 99% (active) | 47.8% | -7% | 98% (active) | 98.8% (active) | -1% | 98% (active) | 99.2% (active) | 9% | 98% (active) | 99.2% (active)
18 | Fc1cccc2c1cc1ccc3cccc4ccc2c1c34 | -1% | -11% | 89.2% (active) | 0% | -6% | 40.4% | -5% | -14% | 83.5% (active) | -3% | -4% | 61.7% | 0% | -6% | 87.5% (active) | -5% | -6% | 91.2% (active)
19 | Cc1ccc2c(c1)SSc1ccc(C)cc1SS2 | 78% (active) | 92% (active) | 81% (active) | 42% | 94% (active) | 27.9% | 35% | 94% (active) | 75.7% (active) | 84% (active) | 91% (active) | 55.5% | 79% (active) | 93% (active) | 73.2% (active) | 66% | 93% (active) | 64.8%
20 | CC1=NC(C)C(C)S1 (stereo not given) | -1% | 3% | 9.45% | 0% | 0% | 5.5% | -1% | 1% | -2.5% | 4% | 0% | 16.1% | 3% | 3% | 55.9% | 2% | 4% | 12.7%
